{"source": "PubChem BioAssay AID2314", "about": "(National Center for Advancing Translational Sciences (NCATS), 2010)", "note": "Hit rate of the full screen: of about 300,000 compounds, about 37,000 (12%) were called active. The list comes from a sample in which actives are over-represented; it also holds similar structures and randomly drawn compounds. Unmarked numbers belong to inactive results. Cut-off read from the data, not from the text of the source: active = max response mostly above about 13% (no sharp cut-off); inactive = mostly below about 14%.", "data": [{"assay": "Cycloheximide Counterscreen for Small Molecule Inhibitors of Shiga Toxin; note: read at 38.3 µM for the half of the compounds with a filed dose; 0% is about no effect", "conditions": "cell reporter, cycloheximide protein synthesis inhibition counterscreen; stronger effect = higher value", "values": [{"compound": "Cc1cc(C(F)F)nn1CC(=O)NC1CCCCCC1", "max response": "6.8%"}, {"compound": "CCOc1ccc(N(CC(=O)NCCc2ccc(F)cc2)S(=O)(=O)c2ccccc2)cc1", "max response": "0.706%"}, {"compound": "CC(C(=O)N=Nc1c(O)n(C)c2ccc(Br)cc12)n1cnc2ccccc2c1=O", "note": "(centres undefined)", "max response": "1.79%"}, {"compound": "Cc1ccc(O)c(CNc2nc3ccccc3n2C)c1", "max response": "35% (active)"}, {"compound": "O=C(NCC1CCCO1)c1ccccc1-c1nc(-c2ccccc2Cl)no1", "note": "(centres undefined)", "max response": "27.4% (active)"}, {"compound": "O=C(NCC(=O)N1CCC2(CC1)NCCc1[nH]cnc12)c1ccc(Br)cc1", "max response": "1.26%"}, {"compound": "CCCc1cc(=O)oc2cc(OCC(=O)Nc3ccc(CN4CCOCC4)cc3)c(Cl)cc12", "max response": "-3.2%"}, {"compound": "CCn1ccnc1CN(C)Cc1nc(-c2ccc3c(c2)OCO3)no1", "max response": "28.4% (active)"}, {"compound": "O=C(COc1ccccc1[N+](=O)[O-])NC1CC1", "max response": "1.49%"}, {"compound": "S=c1nc2ccccc2c2nc(-c3cccnc3)[nH]n12", "max response": "-3.11%"}, {"compound": "CC(C)=C1SC(N2CCN(c3ccc(C)c(Cl)c3)CC2)=NC1=O", "max response": "-1.62%"}, {"compound": "COc1ccc(-c2ccc(CCC(=O)O)n2NC(=O)c2ccc(C(C)(C)C)cc2)cc1", "max response": "15.2%"}, {"compound": "O=C(CCC(=O)NNc1nc2ccccc2c2nc(-c3ccccc3)nn12)NCCCN1CCCC1=O", "max response": "10.3%"}, {"compound": "CCN(C(=O)Cc1c(C(=O)O)n(CC)c2ccccc12)c1ccccc1C", "max response": "-1.37%"}, {"compound": "Cc1ccccc1N1CCN(C2CCCN(C(=O)c3ocnc3C)C2)CC1", "note": "(centres undefined)", "max response": "1.48%"}, {"compound": "Cc1ccc(CNC(=O)c2cccnc2Cl)cc1", "max response": "6.44%"}, {"compound": "Cc1cnc(NC(=O)CSc2nnc(-c3ccccc3)n2Cc2ccccc2)s1", "max response": "-3.18%"}, {"compound": "CCOc1ccc(NC(=S)N2CCCCCC2)cc1", "max response": "26.7%"}, {"compound": "CCOc1ccc(Nc2oc(Cc3ccccc3)nc2C#N)cc1", "max response": "31.6% (active)"}, {"compound": "COc1ccccc1OCCCC(=O)Nc1ccc2c(c1)OCCO2", "max response": "32.1% (active)"}, {"compound": "C=CCSc1nc2ccccc2[nH]1", "max response": "12.4%"}, {"compound": "CNC(=O)CN1C(=O)NC(c2ccccc2)(c2ccccc2)C1=O", "max response": "-2.25%"}, {"compound": "O=[N+]([O-])c1ccc(N(CCO)Cc2ccccc2)c([N+](=O)[O-])c1", "max response": "-2.22%"}, {"compound": "Cc1c(C2=CCN(S(=O)(=O)c3ccc(Cl)cc3)CC2)c2ccccc2n1C", "max response": "-3.88%"}, {"compound": "CC(=O)Cc1nsc(NC(=O)c2ccc(COc3ccc(C)cc3)o2)n1", "max response": "4.45%"}, {"compound": "Cc1cccc(C(=O)Nc2ccccc2-c2nnn(CC(=O)Nc3ccc4c(c3)OCCO4)n2)c1", "max response": "-4.9%"}, {"compound": "CN1C(=O)/C(=C/C=C2\\SCCN2C)OC1=S", "max response": "37.4% (active)"}, {"compound": "CCNC(=O)c1cnn(-c2ccccc2)c1-c1ccccc1", "max response": "-0.397%"}, {"compound": "CN(C)c1ccc(-n2cccc2/C=N/n2cnnc2)cc1", "max response": "36.3% (active)"}, {"compound": "Cc1nc(N2CCOCC2)c2c(C)c(C(=O)Nc3ccc(C(F)(F)F)cc3)sc2n1", "max response": "-1.52%"}, {"compound": "O=C(Nc1ccc2nccnc2c1)c1ccco1", "max response": "36.2% (active)"}, {"compound": "Cc1ccc(S(=O)Cc2ccc(C(=O)N3CCN(C4CCCCC4)CC3)o2)cc1", "note": "(centres undefined)", "max response": "0.779%"}, {"compound": "Cn1sc(=O)c2cc(S(=O)(=O)NC3CC3)ccc21", "max response": "-2.97%"}, {"compound": "CC(=O)c1ccc(N2CCN(C(=O)CCNC(=O)Cn3ccc4ccccc4c3=O)CC2)cc1", "max response": "-4.48%"}, {"compound": "O=C(C1CCN(S(=O)(=O)c2cccs2)CC1)N1CCCCCC1", "max response": "10%"}, {"compound": "O=C(Nc1cccc(F)c1)[C@@H]1CCCN1", "max response": "-0.0627%"}, {"compound": "Cc1occc(=O)c1OCc1c(Cl)cccc1Cl", "max response": "0.434%"}, {"compound": "O=C(NNc1ncnc2c1cnn2-c1ccccc1)c1ccco1", "max response": "9.27%"}, {"compound": "Cc1ccc(OCC(=O)Nc2ccc(C(=O)O)cc2NC(=O)COc2ccc(C)c(C)c2)cc1C", "max response": "7.55%"}, {"compound": "CN(C)S(=O)(=O)c1cccc(C(=O)OCC(=O)N2CCCC2=O)c1", "max response": "-2.94%"}, {"compound": "CCn1c(=N)n(CC(=O)c2cccc(OC)c2)c2ccccc21", "max response": "35.3% (active)"}, {"compound": "Cc1c(C)c2ccc(OCC(=O)N3CCC(C(=O)O)CC3)c(C)c2oc1=O", "max response": "-2.07%"}, {"compound": "CCOC(=O)/C=c1\\s/c(=C\\c2ccc(C#N)cc2)c(=O)n1CC(=O)Nc1cccc(C)c1C", "max response": "-1.86%"}, {"compound": "Cc1cccc(C(=O)Nc2ccc(C(=O)/C=C/c3cccs3)cc2)c1", "max response": "76% (active)"}, {"compound": "COc1ccc(NS(=O)(=O)c2cc3c(cc2C)N(C(C)=O)CCO3)cc1", "max response": "-2.57%"}, {"compound": "Cc1c(CCOC(=O)CC23CC4CC(CC(C)(C4)C2)C3)sc[n+]1Cc1ccc([N+](=O)[O-])cc1", "max response": "-3.94%"}, {"compound": "Cn1ccnc1SCC(=O)Nc1ccc2c(c1)OCCO2", "max response": "18%"}, {"compound": "O=C(/C=C/c1cccc(C(F)(F)F)c1)N1CCN(c2ccccn2)CC1", "max response": "2.61%"}, {"compound": "COc1ccc(-c2[nH]ncc2CN(C)Cc2c(C)n[nH]c2C)c(OC)c1", "max response": "-6.81%"}, {"compound": "Cc1ccc(OC(=O)c2c(C)nn(-c3ccccc3)c2C)cc1", "max response": "47.6% (active)"}, {"compound": "CCN(CC)S(=O)(=O)c1ccc(NC(=O)CN(c2cccc(F)c2)S(C)(=O)=O)cc1", "max response": "-1.18%"}, {"compound": "COC(=O)c1ccc(/C=N/NC(=O)C(=O)N2CCCCCC2)cc1", "max response": "-2.86%"}, {"compound": "CC(C)(C)NC(=O)c1cc(NC(=O)c2ccco2)cc(NC(=O)c2ccco2)c1", "max response": "-2.77%"}, {"compound": "Cc1cccc([C@@H]2[C@@H]3C(=O)N(Cc4ccccc4)C(=O)[C@@H]3[C@]3(C)C(=O)N(c4ccc(Br)cc4)C(=O)N23)c1", "max response": "7.73%"}, {"compound": "Cc1ccc(C)c(S(=O)(=O)Nc2cccc(-n3cnnn3)c2)c1", "max response": "-4.16%"}, {"compound": "COC(=O)c1c(NC(=O)COc2ccc(Cl)cc2Cl)sc2c1CC(C)(C)NC2(C)C", "max response": "0.749%"}, {"compound": "CCn1c(=N)c(C(=O)NCCCOC)cc2c(=O)n3cccc(C)c3nc21", "max response": "-3.15%"}, {"compound": "Cc1ccc2c(C)c(C(=O)N(C)Cc3ccncn3)oc2c1C", "max response": "-3.14%"}, {"compound": "CC(C)Cn1c(=O)c2ccccc2n2c(CCC(=O)NCc3ccccn3)nnc12", "max response": "15.7%"}]}]}
